The list is not random: actives were taken first. Their share in the collection is about 3.4%.
ADAM10 inh: inhibitors of human ADAM10. recombinant ADAM10, EDANS/DABCYL FRET peptide cleavage, 3 h. inhibition, % at 7 µM. 370,000 compounds, 0.62% hits;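 active means inhibition above a per-campaign cutoff equal to the mean of compounds falling between control-based bounds plus 3 SD, cut at about 20% in these data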;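 further: 0% = DMSO wells while the 100% control is not disclosed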
ADAM17 inh: ADAM17 inhibition, QFRET primary screen. P78536. recombinant ADAM17, EDANS/DABCYL FRET peptide cleavage. inhibition, % at 6.95 µM. 370,000 compounds, 0.83% hits. AID 720648;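 active means inhibition above the mean of compounds lying between control limits plus 3 SD, set per campaign, cut at about 8.5% in these data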;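 further: 0% = DMSO-only wells as the low control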
PLCg1 inh: PLC-gamma1 (human) inhibition, primary screen; AID 720700; purified PLC-gamma1, fluorogenic substrate, fluorescence; 370,000 compounds, 0.84% hits; inhibition, % at 12.2 µM; in the data active means inhibition above about 9.5%
KLK7 zymogen act: activators of human kallikrein-7 zymogen; purified proKLK7, EDANS-DABCYL substrate fluorescence; 100% is mature enzyme control, 0% vehicle; activation, % at 7 µM; 370,000 compounds, 0.9% hits;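 active means activation above the mean of all tested compounds plus 3 SD, computed per campaign excluding outliers beyond control limits, cut at about 13% in these data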
HGIII-sPLA2 inh: Inhibits HGIII-sPLA2 liposome hydrolysis, primary screen; Q9NZ20; QFRET BODIPY PC-A2 liposome hydrolysis, fluorescence; inhibition, % at 12.2 µM; 370,000 compounds, 0.56% hits;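 active means inhibition above mean plus 3 SD of compounds lying within the high and low control bounds, cut at about 19% in these data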;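 further: 0% = median of test compound wells and 100% = no enzyme DMSO wells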
PLCb3 inh: blocks human PLC-beta3 enzyme activity. Q01970. Purified PLC-beta3, fluorogenic substrate, fluorescence. inhibition, % at 12.2 µM. 370,000 compounds, 0.18% hits; in the data active means inhibition above about 11%;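 further: 0% = median of compound wells on plate and 100% = full blocker control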
KLK7 act conf: proKLK7 activation, confirmation. 3,200 compounds, 68% hits. activation, % at 7 µM. purified proKLK7, EDANS-DABCYL substrate fluorescence; scaled: vehicle 0, mature enzyme 100. AID 686949. shares compounds with KLK7 zymogen act;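 active means activation, as change over the incubation, above the mean of all tested compounds plus 3 SD, cut at about 13% in these data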
EDANS interfere: optically interferes with EDANS-DABCYL signal, flagging KLK7 hits; 3,200 compounds, 80% hits; shares compounds with KLK7 zymogen act; activation, % at 7 µM; AID 686952; EDANS-DABCYL substrate fluorescence interference, no enzyme, 4 h; solvent 0%, active enzyme control 100%;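 active means activation above the all-compound mean plus 3 SD, ignoring values outside control-based bounds, cut at about 4.8% in these data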;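 further: value is the 4 h activation minus the activation read at time zero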
Numbers without * were called inactive.

Screening CCOC(=O)N1CCN(c2nc3ccc(C(=O)c4ccccc4)cc3n3cnnc23)CC1 returned ADAM10 inh 5.8, ADAM17 inh 1.8, PLCg1 inh -1.2, KLK7 zymogen act 0.1, HGIII-sPLA2 inh 0.5 and PLCb3 inh -9.5.
Screening COc1ccc(-c2cc(=O)c3cccc(CC(=O)O)c3o2)cc1 returned ADAM10 inh inactive, ADAM17 inh inactive, PLCg1 inh inactive, KLK7 zymogen act 79.5*, HGIII-sPLA2 inh -4.7, PLCb3 inh inactive, KLK7 act conf 82.5* and EDANS interfere 81.5*.
For COc1ccc2c(c1)cc1n2CCN=C1NCCO the results were ADAM10 inh -202.8, ADAM17 inh -54.4, PLCg1 inh inactive, KLK7 zymogen act 16.9*, HGIII-sPLA2 inh 10.0, PLCb3 inh inactive, KLK7 act conf 19.9* and EDANS interfere 26.8*.
Screening O=Cc1cn(-c2ccccc2)nc1-c1cc2cc(O)ccc2oc1=O returned ADAM10 inh -247.8, ADAM17 inh -73.0, PLCg1 inh -118.0, KLK7 zymogen act 197.2*, HGIII-sPLA2 inh -6.2, PLCb3 inh -163.5, KLK7 act conf 561.1* and EDANS interfere 549.3*.
Screening CCCc1cc(NCC2CCCO2)n2c(nc3ccccc32)c1C#N (stereo not drawn) returned ADAM10 inh inactive, ADAM17 inh inactive, PLCg1 inh inactive, KLK7 zymogen act 17.4*, HGIII-sPLA2 inh -0.2, PLCb3 inh inactive, KLK7 act conf -53.9 and EDANS interfere -54.2.
`Cc1c(-c2cccc(NC(=O)c3ccco3)c2)nc2ncccn12` gave ADAM10 inh inactive, ADAM17 inh inactive, PLCg1 inh inactive, KLK7 zymogen act 91.0*, HGIII-sPLA2 inh -1.5, PLCb3 inh inactive, KLK7 act conf 68.7* and EDANS interfere 80.8*.
For C[C@@]12C(=O)N(c3ccc(Br)cc3)C(=O)N1[C@@H]1c3ccccc3OC[C@@H]1[C@H]2c1ccccc1 the results were ADAM10 inh 18.2, ADAM17 inh 1.2, PLCg1 inh 2.0, KLK7 zymogen act 0.4, HGIII-sPLA2 inh -1.1 and PLCb3 inh 4.4.
`O=C(CC(SCCO)c1ccc2c(c1)OCO2)c1ccco1` (stereo not drawn) gave ADAM10 inh 0.0, ADAM17 inh -0.8, PLCg1 inh -24.7, KLK7 zymogen act 17.4*, HGIII-sPLA2 inh 3.7, PLCb3 inh -30.2, KLK7 act conf 48.4* and EDANS interfere 45.8*.
Cc1c(-c2cccc(NC(=O)c3cccs3)c2)nc2ncccn12 was read as ADAM10 inh inactive, ADAM17 inh inactive, PLCg1 inh inactive, KLK7 zymogen act 61.9*, HGIII-sPLA2 inh 9.4, PLCb3 inh inactive, KLK7 act conf 47.1* and EDANS interfere 62.2*.
Screening COc1cc(NC(=O)c2cccs2)c(OC)cc1NC(=O)CCC(=O)Nc1ccc(C)cc1 returned ADAM10 inh 4.7, ADAM17 inh 2.0, PLCg1 inh -1.1, KLK7 zymogen act 123.4*, HGIII-sPLA2 inh 0.4, PLCb3 inh -9.1, KLK7 act conf -11.4 and EDANS interfere 1.0.
CC(C)C(=O)Nc1cccc(-c2nc3ncccc3o2)c1 was read as ADAM10 inh -69.9, ADAM17 inh -34.8, PLCg1 inh -8.9, KLK7 zymogen act 0.0, HGIII-sPLA2 inh 0.8 and PLCb3 inh -23.9.
Screening O=C(NCCc1cnccn1)C1CCC(=O)N(Cc2ccc(Cl)cc2)C1 (stereo not drawn) returned ADAM10 inh 3.6, ADAM17 inh -4.4, PLCg1 inh 2.4, KLK7 zymogen act -0.1, HGIII-sPLA2 inh -2.9 and PLCb3 inh -0.5.
`COc1ccc(C(=O)Nc2ccccc2C(N)=O)cc1` gave ADAM10 inh -1.9, ADAM17 inh -3.5, PLCg1 inh -1.9, KLK7 zymogen act -0.3, HGIII-sPLA2 inh -0.9 and PLCb3 inh -0.1.
